Screening data as filed in PubChem.
HPGD inh: qHTS Assay for Inhibitors of HPGD (15-Hydroxyprostaglandin Dehydrogenase) | Potency, µM, for inactives: top-dose activity change, negative = inhibition, hits mostly inhibitors | actives 4.3% (n = 150,000) | 15-hydroxyprostaglandin dehydrogenase [NAD(+)] (Homo sapiens), P15428 | purified HPGD, NADH fluorescence kinetic, PGE2 substrate; further: potency means the concentration at half of the fitted maximal effect
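NADH formation kinetics: reaction with 30 uM PGE2 and 1 mM NAD+ (final), 20 nM enzyme, Tris-HCl pH 8 with Tween 20, after 15 min compound preincubation at room temperature. Fluorescence change, last versus first of five reads.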
ALDH1A1 inh: qHTS Assay for Inhibitors of Aldehyde Dehydrogenase 1 (ALDH1A1) | Purified ALDH1A1, NADH fluorescence, propionaldehyde substrate | Potency, µM (series often up to 75.3 µM), inactives show at the top dose activity, negative = inhibition, actives largely listed as inhibitors | actives 7.3% (n = 220,000) | AID 1030, 2008;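 further: potency means the concentration at half of the fitted maximal effect; plate controls were no enzyme wells and a reference inhibitor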
Target sequence (P00352 whole entry, looked up): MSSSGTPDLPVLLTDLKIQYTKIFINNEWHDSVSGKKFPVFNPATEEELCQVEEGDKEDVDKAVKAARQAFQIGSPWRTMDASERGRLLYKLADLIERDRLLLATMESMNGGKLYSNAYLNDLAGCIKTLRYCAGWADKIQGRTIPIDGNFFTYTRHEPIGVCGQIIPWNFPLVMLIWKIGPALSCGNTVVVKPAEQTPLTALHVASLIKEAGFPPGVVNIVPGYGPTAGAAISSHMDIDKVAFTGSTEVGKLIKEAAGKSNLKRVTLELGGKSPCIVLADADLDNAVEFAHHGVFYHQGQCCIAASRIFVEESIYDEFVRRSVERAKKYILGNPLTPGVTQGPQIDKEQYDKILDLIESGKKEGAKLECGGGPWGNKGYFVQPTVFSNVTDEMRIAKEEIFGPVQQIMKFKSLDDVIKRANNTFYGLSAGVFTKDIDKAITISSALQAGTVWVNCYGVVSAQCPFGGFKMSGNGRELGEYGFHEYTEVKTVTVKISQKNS
IMPase inh: qHTS Assay for Identifying the Cell-Membrane Permeable IMPase Inhibitors; CHO-M1 cells, IP1 accumulation, HTRF TR-FRET ratio; inhibition (IP1 accumulation), % at 46.1 µM; 120,000 tested, under 10 active; AID 901, 2007; active means well fitted curve in the direction sought with a large enough effect in the signal ratio, not every such curve was filed as active; inconclusive means small, poorly fitted or top-dose-only effect, or a change in a side signal; inactive means no such curve, though single readings can be large or run the other way; the % refers to the signal ratio;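 further: cells stimulated with carbachol in lithium chloride buffer; plate controls were DMSO basal wells for no effect and reference inhibitor wells for full effect; higher means more IMPase inhibition seen as more IP1 and lower FRET ratio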
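Carbachol-driven Gq signalling in CHO-M1 cells (2000/well) generates IP1. Compounds that block IMPase raise IP1 and so reduce the FRET signal from Eu-anti-IP1 and d2-IP1 after a 10 min room-temperature lysis.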
* = called active by the depositor; ? = inconclusive; . = not tested or not shown. An excerpt weighted towards active compounds, which were near 9% of everything screened. Unless noted, the call rests on the fitted dose curve; in most records, active means well fitted inhibition curve with a large enough effect (not every such curve was filed as active); inconclusive means small, poorly fitted or top-dose-only effect, or another doubt; inactive means no such curve, though single readings can be large or run the other way. Unless noted, on the % scale 0 is the no-effect control and ±100 the full control effect.

SMILES	HPGD inh	ALDH1A1 inh	IMPase inh
O=C(N/N=C/c1ccc(N2CCOCC2)o1)c1cccc([N+](=O)[O-])c1	-27.3%	17.8µM*	.
O=C(NCc1ccco1)c1ccc(COc2cc(Cl)ccc2Cl)cc1	17.8µM*	3.7%	-10.2
COc1ccc(-c2nc(SCC(=O)Nc3cc(C)on3)n[nH]2)cc1	-17.9%	10.1%	7.1
COc1ccc(-c2nc(C)c(C(C)=O)n2O)cc1[N+](=O)[O-]	.	-2.1%	.
O=C(N/N=C1/C(=O)c2cccc3cccc1c23)c1ccc(Cl)cc1	28.2µM*	?	-1.3
Cc1nn(C2CCS(=O)(=O)C2)c(Cl)c1/C=C/C(=O)OCC(N)=O (stereo not given)	.	12.3%	.
CC(=O)N1N=C(c2ccncc2)CC1c1ccccc1O (stereo not given)	.	-6.0%	.
CCN(CC)C(=O)C(=O)c1cccn1-c1ccc(C#N)cc1	.	4.4%	.
Cn1cnc2cc(OC(=O)c3ccccc3)ccc21	-7.5%	-8.7%	-7.3
O=c1c(-c2ccccc2)n[nH]c2ccccc12	.	?	4.9
COC(=O)C1=C(C)NC(C)=C(C(=O)OC)C1c1ccccc1OCc1c(C)no[n+]1[O-]	-21.6%	-3.1%	-3.9
Cc1ccc(OCCNC(=O)/C=C/c2ccco2)cc1C	.	11.2µM*	.
Cc1ccc(/C=C2/NC(=O)N(Cc3ccc(Br)cc3)C2=O)o1	?	12.6µM*	.
S=C(c1ccc(-c2ccccc2Cl)o1)N1CCOCC1	8.91µM*	7.94µM*	?
O=C(NC(=S)Nc1cc(Cl)ccc1O)c1cccc(Br)c1	.	9.46µM*	.
N=c1c2ccccc2nnn1-c1cccc(C(F)(F)F)c1	.	1.7%	.
CN(C)C(=O)c1ccc(-n2cccn2)nc1	.	-0.7%	.
CN(C)Cc1ccccc1-c1nccc(NC2CC2)n1	-0.7%	9.4%	.
CCC(=O)N/N=C(\C)CC(=O)Nc1ccc(F)cc1	.	10.9%	.
CCOC(=O)/C(C#N)=C/c1cccc(C)c1	.	-2.8%	.
CC12CC3(C)CC(C)(C1)CC(C(N)=O)(C2)C3	.	10.7%	.
CCN(CC)C(=O)C1CCC(CNS(=O)(=O)c2cccc3cccnc23)CC1 (stereo not given)	7.94µM*	?	-2.9
COC(=O)c1ccc(NC(=S)N2CCN(Cc3ccc(Cl)cc3)CC2)cc1	39.8µM*	1.9%	8.3
O=C(c1cc2nc(-c3ccc(Cl)cc3)cc(C(F)(F)F)n2n1)N1CCOCC1	.	11.5%	.
Cc1c(Cl)cccc1NC(=S)NC1CC1	-1.1%	?	.
SMILES	HPGD inh	ALDH1A1 inh	IMPase inh
CC(C)(C)NC(=O)C(c1c[nH]c2ccccc12)N(C(=O)Cn1nnc(-c2ccc(F)cc2)n1)c1cccc(O)c1 (stereo not given)	-9.5%	2.2%	.
O=C(/C=C\c1ccc(O)cc1)c1ccc(O)cc1O	.	.	-5.1
CNC(=O)COc1cccc(C(=O)NCc2ccccc2)c1	.	7.2%	-4.0
O=C(Nc1ccccc1Cl)c1cc(S(=O)(=O)N2CCCCC2)ccc1N1CCOCC1	-21.4%	-4.3%	5.5
CCCCNC(=O)c1onc(CSc2ccc(C(C)C)cc2)c1C(=O)O	10µM*	0.6%	-1.5
Oc1ccc(-c2csc(Nc3ncccn3)n2)c(O)c1	.	21.2%	.
CCCCc1nnc(NC(=O)C2CC(=O)N(c3ccc4c(c3)OCCO4)C2)s1 (stereo not given)	-16.8%	-4.5%	6.6
Cn1c(=O)c(-c2cc(=O)[nH][nH]2)c(O)c2ccccc21	.	2.0%	.
O=C(NCc1ccco1)c1ccc(S(=O)(=O)N2CCCCC2)cc1	.	-7.8%	.
COc1ccccc1CNC(=S)NC1CCCC1	-23.1%	4.9%	9.5
Brc1cc2c(cc1/C=N/Nc1nc(N3CCCC3)nc(N3CCOCC3)n1)OCO2	-7.2%	14.1µM*	8.4
CS(=O)(=O)Nc1ccc(C2=NN(C(=O)c3ccco3)C(c3ccccc3)C2)cc1 (stereo not given)	-11.8%	15.8µM*	.
Cc1ccc(-n2cccc2C(=S)N=P(N(C)C)(N(C)C)N(C)C)cc1	?	10µM*	7.5
O=S(c1ccccc1)c1ccc2nnnn2n1 (stereo not given)	.	.	13.4
COc1ccc(OC)c(N=C2C(=O)Nc3ccccc32)c1	-8.9%	-12.1%	11.2
C=CCN1C(=O)/C(=c2\sc3nc(=O)c(Cc4ccc(OC)c(OC)c4)nn3c2=O)c2ccccc21	.	3.16µM*	.
Cc1cccn2cc(CCNC(=O)c3ccc(Br)o3)nc12	-10.9%	6.3%	-1.4
